Assay outcomes deposited in PubChem BioAssay by National Center for Advancing Translational Sciences (NCATS).
DT40 TDP1 CPT – DT40-hTDP1 cell growth loss with CPT; chicken DT40 Tdp1-/-;hTDP1 cells + 20 nM CPT, ATP luminescence, 48 h; Potency, µM (titrated, usually from 46.2 µM), inactives show top-dose activity change, negative = growth inhibition, hits mostly inhibitors; 12% of 420,000 active; AID 686979; further: potency means the concentration at half of the fitted maximal effect; on the % scale 0 is the no-effect control and ±100 the full control effect; nearly all actives have a fitted effect of over 55% in size
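Chicken DT40 Tdp1-/- cells complemented with human TDP1, 400 cells/well, exposed to compounds plus 20 nM camptothecin for at least 48 h at 37 C; viability read as ATP content by CellTiter-Glo luminescence.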
HepG2 viability – HepG2 cytotoxicity, counter-screen for TGF-b inhibitors. HepG2 CAGA-GFP viability, ATP luminescence, 18 h. Potency, µM (top dose mostly 46.1 µM), inactives show top-dose activity change, negative = cytotoxicity, hits mostly cytotoxic. 0.76% of 410,000 active. AID 588856; further: potency means the concentration at half of the fitted maximal effect
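HepG2 CAGA-GFP cells (1000/well, DMEM with 1% FBS) received compound, then TGF-beta at 500 pg/mL final, and were incubated 18 hours at 37 degrees C. Viability was read by CellTiter-Glo luminescence. Media-only wells were set as complete cell-killing and DMSO as no toxicity.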
IL1B secr inh – blocks inflammasome-driven IL-1 beta release; THP-1 LPS/ATP IL-1B secretion, AlphaLISA, 16 h; hits give low values; activity change, % at 57.5 µM; 4.7% of 360,000 active; AID 743279; in the data active means activity change below about -50%; inconclusive means mostly about -30% to -49%; further: on the % scale 0 is the no-effect control and ±100 the full control effect
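THP-1 cells pretreated 1 hr with compounds (up to 57.5 uM final), then stimulated with LPS (250 ng/mL final) plus ATP (1.25 mM final); secreted IL-1B measured by AlphaLISA after 16 hr, decreased signal indicating inhibition.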
TDP1 inh – TDP1 (human) enzyme inhibition. recombinant TDP1, AlphaScreen DNA substrate cleavage. Potency, µM (highest dose often 130 µM), for the others: at the highest dose activity change, negative = inhibition, actives largely listed as inhibitors. 0.28% of 350,000 active; further: potency means the concentration at half of the fitted maximal effect; on the % scale 0 is the no-effect control and ±100 the full control effect; nearly all actives have a fitted effect of over 40% in size
Target sequence (Q9NUW8 whole entry, looked up): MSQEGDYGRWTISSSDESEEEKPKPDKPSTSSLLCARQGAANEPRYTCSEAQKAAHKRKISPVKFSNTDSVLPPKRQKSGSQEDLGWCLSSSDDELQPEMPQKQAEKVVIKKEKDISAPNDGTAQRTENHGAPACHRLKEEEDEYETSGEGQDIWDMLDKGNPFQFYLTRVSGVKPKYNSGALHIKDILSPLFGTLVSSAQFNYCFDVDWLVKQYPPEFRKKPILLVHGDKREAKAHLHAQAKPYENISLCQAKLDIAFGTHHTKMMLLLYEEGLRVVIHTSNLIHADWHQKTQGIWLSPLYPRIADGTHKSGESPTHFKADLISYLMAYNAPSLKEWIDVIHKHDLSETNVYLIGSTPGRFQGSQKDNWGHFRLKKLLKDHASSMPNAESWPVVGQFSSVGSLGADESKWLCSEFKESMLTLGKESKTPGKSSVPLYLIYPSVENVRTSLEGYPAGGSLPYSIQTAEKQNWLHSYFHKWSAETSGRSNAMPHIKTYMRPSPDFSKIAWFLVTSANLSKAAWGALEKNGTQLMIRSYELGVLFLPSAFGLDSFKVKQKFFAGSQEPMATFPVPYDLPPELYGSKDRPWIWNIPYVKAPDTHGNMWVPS
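Recombinant E. coli-expressed Tdp1 (1 nM) preincubated with compound 15 min at RT, then 5'-biotin/3'-phosphotyrosine-FITC DNA substrate (15 nM) added for 5 min. AlphaScreen beads (10 ug/ml) added, 10 min RT; tyrosine-FITC cleavage read as signal loss.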
TGFb inhibitor – TGF-b pathway inhibition. HepG2 CAGA-GFP TGF-b/SMAD3 reporter, GFP fluorescence, 18 h; TGF-beta stimulated, 500 pg/mL final. Potency, µM (series often up to 46.1 µM), inactives show top-dose activity, negative = inhibition, actives largely listed as inhibitors. 1.2% of 410,000 active. AID 588855; further: potency means the concentration at half of the fitted maximal effect; on the % scale 0 is the no-effect control and ±100 the full control effect; nearly all actives have a fitted effect of over 65% in size
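Read-out: total well GFP (ex488/em500-530) summed from mean per-cell fluorescence. Cells: HEPG2 CAGA-GFP, 1% FBS DMEM, 18 h at 37 degrees C with 500 pg/mL final TGF-beta. Unstimulated wells served as the full-inhibition control; stimulated DMSO wells = 0%.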
TDP1 cell noCPT – qHTS for Inhibitors of human tyrosyl-DNA phosphodiesterase 1 (TDP1): qHTS in cells in absence of CPT. DT40 Tdp1-/- hTDP1 cells, no CPT, ATP luminescence, 48 h. Potency, µM (doses to about 46.2 µM), for inactives: top-dose activity change, negative = growth inhibition, most hits filed as inhibitors. 15% of 420,000 active. AID 686978, 2013; further: potency means the concentration at half of the fitted maximal effect; on the % scale 0 is the no-effect control and ±100 the full control effect; nearly all actives have a fitted effect of over 55% in size
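Chicken DT40 Tdp1-/- cells stably complemented with human TDP1 were seeded at 400 cells/well with DMSO in place of 20 nM camptothecin. After compound pinning, cells grew at least 48 hr at 37 °C; viability read by CellTiter-Glo luminescence.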
Starred values were filed as active, the others as inactive; ? = inconclusive; nt = not tested or not shown; [ ] = remark or other dose. A selection: hits, their analogues and other compounds. The true share with any hit is near 19%. Unless noted, the call rests on the fitted dose curve; in most records, active means well fitted curve in the direction sought with a large enough effect; inconclusive means small, poorly fitted or top-dose-only effect, or another doubt; inactive means no such curve, though single readings can be large; an effect the other way counts as inactive or inconclusive.

SMILES	DT40 TDP1 CPT	HepG2 viability	IL1B secr inh	TDP1 inh	TGFb inhibitor	TDP1 cell noCPT
Cc1ccc(NC(=S)NNC(=O)c2ccccc2O)c(C)c1	23.1µM*	-32.6%	10.9	-4.8%	?	13µM*
CCOC(=O)C1C(c2ccc(O)c(OC)c2)NC(=O)NC1(O)C(F)(F)F (stereo unspecified)	-1.2%	4.3%	-3.2	0.4%	-16.5%	7.7%
COC(=O)c1ccccc1-n1c(C)nc(=O)c(-c2ccccc2)c1C	4.6%	17.7%	0.8	nt	2.4%	-0.1%
CC1=C(C(=O)Nc2cc(C(=O)NCc3ccccc3)ccc2C)SCCO1	?	-9.5%	?	nt	-6.6%	?
Cc1cc(-c2nc3ncccc3o2)ccc1NC(=O)COc1ccc(C(C)(C)C)cc1	18.4µM*	1.2%	nt	-1.1%	1.4%	16.4µM*
CCCCC[C@H](O)/C=C/C=C\CCCCCCCC(=O)O	?	nt	nt	7.3%	nt	?
Cc1cc(C)nc(N2CCC(C(=O)NCCc3ccc(F)cc3)CC2)n1	16.4µM*	-7.8%	41.6	2.9%	-7.3%	9.2µM*
CCc1nnc(NC(=O)CSc2nc3cc(OC)ccc3cc2C)s1	-28.0%	2.8%	-7.1	4.9%	0.3%	8.2µM*
CCN(CC)CCNC(=O)CCc1c(C)nc2c(c(C)nn2-c2ccc(C)cc2)c1C	20.6µM*	-80.9%	0.0	nt	?	13µM*
O=C(CSc1nc(NS(=O)(=O)c2ccccc2)cc(=O)[nH]1)Nc1ccc(F)cc1	-1.2%	2.0%	6.4	28.2µM*	-8.9%	-12.3%
Brc1cccc(/C=N/Nc2nc(N3CCCCC3)nc(N3CCCCC3)n2)c1	nt	nt	nt	4.8%	nt	nt
Cc1ccc(-c2nc3nc(C)cc(N4CCN(c5cccc(C)c5)C(C)C4)n3n2)cc1 (stereo unspecified)	-13.3%	-36.3%	nt	-2.1%[12.3 µM]	-17.4%	?
CCOc1cc2[nH]c(=O)n(Cc3ccc(C(=O)NCCCN4CCC(C)CC4)cc3)c(=O)c2cc1OCC	?	-23.7%	18.0	2.3%	3.1%	23.1µM*
Oc1ccc(Br)cc1-c1cc(-c2ccccc2)n[nH]1	?	-40.9%	-2.0	7.7%	0.0%	?
COc1ccc(NS(=O)(=O)c2cc(NC(=O)c3ccc(=O)[nH]n3)ccc2C)cc1	18.4µM*	4.3%	46.6	-7.2%	-1.3%	18.4µM*
C=CCc1ccc(OCCCN2CCCC(C)C2)c(OC)c1 (stereo unspecified)	-5.0%	-22.1%	8.1	-3.8%	-16.7%	?
O=C(N/N=C/c1c[nH]c2ccccc12)C1CC1(c1ccccc1)c1ccccc1 (stereo unspecified)	?	-111.9%	?	11.0%	?	?
CCNc1nc(NC(C)C)nc(Oc2ccc(OCCOc3ccc(C)cc3)nn2)n1	20.6µM*	2.9%	16.5	6.0%	1.2%	?
CNCCNS(=O)(=O)c1cccc2cnccc12	18.4µM*	nt	nt	8.0%[56.1 µM]	nt	?
Cc1cccc(N(C)C(=O)C2CCN(S(=O)(=O)c3cccc4nonc34)CC2)c1	?	-16.0%	nt	6.4%	?	?
CCO[C@@H]1OC(C(=O)NC2CC2)=C[C@H](C2CCCCC2)[C@H]1CCCO	?	-27.5%	-20.1	nt	-9.0%	?
CC(CN(C)C)C(C)(O)Cc1ccc(Cl)cc1 (stereo unspecified)	-24.8%	nt	nt	6.4%	nt	-10.1%
